In all, about 57,000 […] went through this assay and about 4,900 (8.6%) were called active. Rule as the data show it: active = GI50 up to about 1.1 µM and inactive = higher. Many of the other results were omitted from the sample, so actives are more common in it than they were. Potency and affinity values are given separately.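 Exposure lasted 48 hours, with cells grown in 96-well plates and compounds tested at five concentrations. At the GI50, growth is halved.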
System: MOLT-4
Test: NCI tumour cell line growth inhibition, 48 h

| Substance | GI50 [nM] |
| --- | --- |
| [Bis(aminomethyl)tetramethylenesilane]tetrachloropaltinum(IV), CHEMBL2146189 | 824 |
| [Bis(aminomethyl)ethylmethylsilane]tetrachloroplatinum(IV), CHEMBL2146192 | 531 |
| [Bis(aminomethyl)dimethylsilane]tetrachloroplatinum(IV), CHEMBL2146190 | 1680 |
| cis-Bis[[(trimethylsilyl)methyl]amino]tetrachloroplatinum(IV), CHEMBL2146191 | 2000 |
| CISPLATIN, CHEMBL11359 | 1430 |
| [Bis(aminomethyl)tetramethylenesilane]dichloropaltinum(II), CHEMBL2146205 | 2090 |
| mu-(1,7-nanodiamine-N,N')bis-(cis-aminedichloroplatimum (II)), CHEMBL2146215 | 592 |
| [Bis(aminomethyl)diethylsilane]tetrachloroplatinum(IV), CHEMBL2146203 | 561 |
| [Bis(aminomethyl)dimethylsilane]dichloroplatinum (II), CHEMBL2146201 | 5000 |
| [Bis(aminomethyl)pentamethylenesilane]dichloropaltinum(II), CHEMBL2146202 | 325 |
| [Bis(aminomethyl)pentamethylenesilane]tetrachloropaltinum(IV), CHEMBL2146204 | 505 |

— ChEMBL document CHEMBL1201862, “PubChem BioAssay data set” (2004)
